Calls of active or inactive are those of the source. The calls were made as follows: active = hit-call score of the fitted dose curve at least 0.9, where 1 is the maximum; inactive = score below 0.9.

Read-out in assay [1]: Transforming growth factor beta 1 (TGFb1), TGFB1 (gene 7040)
Put plainly: BSK_KF3CT_TGFb1: BioMAP Diversity Plus: KF3CT Assay for Transforming growth factor beta 1 (TGFb1) Biomarker Activity (AID 2283072). The following applies: primary human keratinocytes with fibroblasts; actives raise or lower the signal. The procedure, abridged: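 Primary human skin cells (keratinocytes, foreskin fibroblasts) were co-cultured, exposed to test chemical and sampled at 24 h. TGF-b1 levels were measured by ELISA and fitted bidirectionally relative to DMSO.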

Read-out in assay [2]: C-C motif chemokine 2 (Homo sapiens) (UniProt P13500)
Nature of the assay: BSK_KF3CT_MCP1: BioMAP Diversity Plus: KF3CT Assay for Monocyte Chemoattractant Protein 1 (MCP1/CCL2) Biomarker Activity (AID 2283073). To be noted: primary human keratinocytes with fibroblasts; actives raise or lower the signal. The procedure, abridged:
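Biomarker MCP-1 is measured by ELISA in primary human keratinocytes co-cultured with foreskin fibroblasts, 24 h after chemical treatment; DMSO serves as the negative control and activity baseline.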

Read-out in assay [3]: Matrix Metallopeptidase 9 (MMP9), MMP9 (gene 4318)
Put plainly: BSK_KF3CT_MMP9: BioMAP Diversity Plus: KF3CT Assay for Matrix Metallopeptidase 9 (MMP9) Biomarker Activity (AID 2283074).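 As to AC50: MMP9 protein level quantified by ELISA in the co-culture.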 The following applies: primary human keratinocytes with fibroblasts; actives raise or lower the signal. The procedure, abridged: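 Human keratinocyte/foreskin fibroblast co-culture; compound added; 24 h; MMP-9 by ELISA; bidirectional fit vs DMSO baseline.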

Read-out in assay [4]: urokinase plasminogen activator (uPA), PLAU (gene 5328)
Nature of the assay: BSK_KF3CT_uPA: BioMAP Diversity Plus: KF3CT Assay for urokinase plasminogen activator (uPA) Biomarker Activity (AID 2283075). To be noted: primary human keratinocytes with fibroblasts; actives raise or lower the signal. The procedure, abridged:
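ELISA readout of uPA, analyzed for signal gain or loss relative to DMSO, from a human primary keratinocyte–foreskin fibroblast co-culture measured 24 h after chemical treatment.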

Read-out in assay [5]: CD40, CD40 (gene 958)
Put plainly: BSK_LPS_CD40: BioMAP Diversity Plus: LPS Assay for CD40 Biomarker Activity (AID 2283076). To be noted: primary human HUVEC with PBMC; actives raise or lower the signal. The procedure, abridged: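 Using a multiplexed primary human co-culture (umbilical vein endothelium plus PBMC), CD40 was read by ELISA 24 h after dosing, with cytotoxicity tracked by sulforhodamine B staining of parallel cultures and activity fitted bidirectionally versus DMSO.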

Read-out in assay [6]: E-selectin (Homo sapiens) (UniProt P16581)
Put plainly: BSK_LPS_Eselectin: BioMAP Diversity Plus: LPS Assay for Eselectin Biomarker Activity (AID 2283077). The following applies: primary human HUVEC with PBMC; actives raise or lower the signal. The procedure, abridged:
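Dose chemical onto LPS-driven HUVEC/PBMC co-culture; after 24 h, run ELISA for E-selectin; fit up- and down-going responses relative to DMSO control.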

Assay [7] can be described thus: BSK_LPS_SRB: Viability Assessment in the BioMAP Diversity Plus: LPS Assay (AID 2283079).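 Also: total protein by sulforhodamine B absorbance as a cytotoxicity measure; measured one day after compound addition; fitted in both directions against DMSO so loss or gain of signal counts.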 The following applies: primary human HUVEC with PBMC. The procedure, abridged: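 Cytotoxicity endpoint in human endothelial–PBMC co-culture: 24 h exposure, then SRB (0.1%) staining, 560 nm read.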
Read-out in assay [8]: Interleukin-1 alpha (IL1a), IL1A (gene 3552)
Nature of the assay: BSK_LPS_IL1a: BioMAP Diversity Plus: LPS Assay for Interleukin-1 alpha (IL1a) Biomarker Activity (AID 2283080). The following applies: primary human HUVEC with PBMC; actives raise or lower the signal. The procedure, abridged: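 Primary human HUVEC and PBMC co-culture stimulated with LPS is dosed and harvested at 24 h. Both increases and decreases in ELISA-measured IL-1a are scored relative to DMSO.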

Read-out in assay [9]: Monocyte Chemoattractant Protein-1 (MCP1), CCL2 (gene 6347)
Put plainly: BSK_LPS_MCP1: BioMAP Diversity Plus: LPS Assay for Monocyte Chemoattractant Protein-1 (MCP1) Biomarker Activity (AID 2283081).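 As to AC50: secreted MCP-1 protein quantified by ELISA in culture supernatant.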 To be noted: primary human HUVEC with PBMC; actives raise or lower the signal. The procedure, abridged: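 Values derive from bidirectional fitting against DMSO of ELISA-measured MCP-1 in a human primary endothelial and mononuclear cell co-culture, 24 h after chemical addition under LPS activation.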

A short description of assay [10]: BSK_LPS_PGE2: BioMAP Diversity Plus: LPS Assay for Prostaglandin E2 (PGE2) Biomarker Activity (AID 2283082).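 As to AC50: secreted prostaglandin E2 measured by ELISA in LPS-stimulated co-culture.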 To be noted: primary human HUVEC with PBMC; actives raise or lower the signal. The procedure, abridged:
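LPS-activated HUVEC/PBMC co-culture; cmpd dosed, 24 h; PGE2 by ELISA; bidirectional fit vs DMSO; SRB (0.1%, TCA-fixed, 560 nm) in parallel plates for overt cytotox.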

Read-out in assay [11]: Macrophage colony-stimulating factor (MCSF), CSF1 (gene 1435)
Nature of the assay: BSK_LPS_MCSF: BioMAP Diversity Plus: LPS Assay for Macrophage colony-stimulating factor (MCSF) Biomarker Activity (AID 2283083). To be noted: primary human HUVEC with PBMC; actives raise or lower the signal. The procedure, abridged: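 Bidirectional fit versus DMSO of ELISA-measured M-CSF in co-cultured human umbilical vein endothelial cells and PBMC, sampled 24 h after dosing.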

Read-out in assay [12]: Tissue Factor, F3 (gene 2152)
Nature of the assay: BSK_LPS_TissueFactor: BioMAP Diversity Plus: LPS Assay for Tissue Factor Biomarker Activity (AID 2283084). The following applies: primary human HUVEC with PBMC; actives raise or lower the signal. The procedure, abridged: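 Read-out: CD142 ELISA, 24 h. System: LPS-driven human endothelial/PBMC co-culture. Analysis: up- or down-signal fitted against DMSO.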

Read-out in assay [13]: Tumor necrosis factor (Homo sapiens) (UniProt P01375)
Put plainly: BSK_LPS_TNFa: BioMAP Diversity Plus: LPS Assay for Tumour Necrosis Factor alpha (TNFa) Biomarker Activity (AID 2283085). The following applies: primary human HUVEC with PBMC; actives raise or lower the signal. The procedure, abridged:
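Read-out is ELISA of TNFa in primary human endothelial cell–PBMC co-cultures at 24 h after compound. Activity in either direction was fitted against DMSO.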

Read-out in assay [14]: Vascular cell adhesion molecule 1 (VCAM1), VCAM1 (gene 7412)
Put plainly: BSK_LPS_VCAM1: BioMAP Diversity Plus: LPS Assay for Vascular cell adhesion molecule 1 (VCAM1) Biomarker Activity (AID 2283086). To be noted: primary human HUVEC with PBMC; actives raise or lower the signal. The procedure, abridged:
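HUVEC + PBMC co-culture, LPS system; compound 24 h; VCAM-1 by ELISA; bidirectional fit vs DMSO control; parallel SRB (0.1%, TCA-fixed, 560 nm) for cytotoxicity.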

Read-out in assay [15]: CD38, CD38 (gene 952)
Nature of the assay: BSK_SAg_CD38: BioMAP Diversity Plus: SAg Assay for CD38 Biomarker Activity (AID 2283087). To be noted: primary human HUVEC with PBMC; actives raise or lower the signal. The procedure, abridged: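 Human HUVEC plus PBMC co-culture stimulated with superantigen; CD38 measured by ELISA 24 h after chemical dosing. Fluorescence read-out, bidirectional fit against DMSO; cytotoxicity tracked in parallel by SRB and Alamar Blue.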

Read-out in assay [16]: CD40, CD40 (gene 958)
Nature of the assay: BSK_SAg_CD40: BioMAP Diversity Plus: SAg Assay for CD40 Biomarker Activity (AID 2283088). To be noted: primary human HUVEC with PBMC; actives raise or lower the signal. The procedure, abridged: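 Endpoint derived by fitting increases or decreases versus DMSO controls. CD40 is detected by fluorescence ELISA in a human vascular co-culture of endothelium and PBMC at 24 h.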

Read-out in assay [17]: CD69, CD69 (gene 969)
Put plainly: BSK_SAg_CD69: BioMAP Diversity Plus: SAg Assay for CD69 Biomarker Activity (AID 2283089).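 As to AC50: cell surface CD69 protein quantified by ELISA with fluorescence detection.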 To be noted: primary human HUVEC with PBMC; actives raise or lower the signal. The procedure, abridged:
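ELISA, fluorescence read-out: CD69 on human umbilical vein endothelial cell + PBMC co-culture, 24 h post-dosing. Gain or loss of signal fitted bidirectionally against DMSO baseline.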

Read-out in assay [18]: Monocyte Chemoattractant Protein-1 (MCP1), CCL2 (gene 6347)
Put plainly: BSK_SAg_MCP1: BioMAP Diversity Plus: SAg Assay for Monocyte Chemoattractant Protein-1 (MCP1) Biomarker Activity (AID 2283090). The following applies: primary human HUVEC with PBMC; actives raise or lower the signal. The procedure, abridged:
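MCP-1 levels in the endothelial–PBMC SAg co-culture were quantified by ELISA at 24 h post-dosing; both increases and decreases versus DMSO scored. Cytotoxicity monitored by SRB total protein in parallel cultures.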

Read-out in assay [19]: Interleukin-8 (IL8), CXCL8 (gene 3576)
Put plainly: BSK_LPS_IL8: BioMAP Diversity Plus: LPS Assay for Interleukin-8 (IL8) Biomarker Activity (AID 2283078). The following applies: primary human HUVEC with PBMC; actives raise or lower the signal. The procedure, abridged: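 In this LPS system, chemical-treated human umbilical vein endothelium/PBMC co-cultures were harvested at 24 h for IL-8 ELISA.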

Sequence of E-selectin (Homo sapiens) (P16581 whole entry, looked up): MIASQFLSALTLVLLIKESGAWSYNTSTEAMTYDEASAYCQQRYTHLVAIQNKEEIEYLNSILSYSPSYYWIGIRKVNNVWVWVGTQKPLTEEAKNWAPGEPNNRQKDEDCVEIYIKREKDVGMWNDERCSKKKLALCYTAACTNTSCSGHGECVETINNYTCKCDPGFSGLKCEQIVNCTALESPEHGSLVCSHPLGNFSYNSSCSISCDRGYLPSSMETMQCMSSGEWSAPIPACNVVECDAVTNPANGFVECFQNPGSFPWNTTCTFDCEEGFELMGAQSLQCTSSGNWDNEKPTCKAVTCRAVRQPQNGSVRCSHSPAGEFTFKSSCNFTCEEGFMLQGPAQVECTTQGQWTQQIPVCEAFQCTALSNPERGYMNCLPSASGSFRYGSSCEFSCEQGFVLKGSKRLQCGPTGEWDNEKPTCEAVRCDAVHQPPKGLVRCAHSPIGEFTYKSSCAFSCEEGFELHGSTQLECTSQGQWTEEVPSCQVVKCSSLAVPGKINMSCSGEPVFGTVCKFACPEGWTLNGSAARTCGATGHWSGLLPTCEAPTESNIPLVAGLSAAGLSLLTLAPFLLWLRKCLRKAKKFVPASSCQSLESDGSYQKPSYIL
Sequence of Tumor necrosis factor (Homo sapiens) (P01375 whole entry, looked up): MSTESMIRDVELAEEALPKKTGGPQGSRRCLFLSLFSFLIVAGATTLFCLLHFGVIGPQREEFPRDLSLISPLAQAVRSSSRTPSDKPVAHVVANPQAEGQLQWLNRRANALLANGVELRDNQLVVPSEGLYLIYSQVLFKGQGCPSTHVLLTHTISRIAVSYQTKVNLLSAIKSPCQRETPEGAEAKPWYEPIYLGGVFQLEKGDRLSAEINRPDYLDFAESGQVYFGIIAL

With `ClC1=C(Cl)C(Cl)(Cl)C(Cl)=C1Cl`, the AC50 is 9.02 µM (active) in assay [1]; 9.19 µM (active) in assay [2]; 9.06 µM (active) in [3]; 10.7 µM (active) in [4]; 10.2 µM (active) in assay [5]; 11.9 µM (active) in [6]. For the same compound, the half-maximal activity concentration (AC50) in [7] is 11.4 µM (active); in [8] it was 10.1 µM (active); in [9] it was 12.3 µM (active); in assay [10], 11.6 µM (active); in assay [11], 9.94 µM (active); in [12] it was 9.9 µM (active). Besides, the concentration at half-maximal activity (AC50) in assay [13] was 18.4 µM (active); in [14], 9.81 µM (active); in assay [15] it was 7.55 µM (active); in assay [16], 8.3 µM (active); in assay [17] it was 8.69 µM (active); in assay [18], 10.6 µM (active).

On to `COCC(C)OCC(C)O` (stereo unspecified), for which the outcome in assay [1], in [2], in assay [3], in [4], in assay [5] and in assay [6] was inactive. In addition, the result in assay [19], in assay [7], in assay [8], in [9], in assay [10] and in [11] was inactive. Also, the outcome in assay [12], in assay [13], in assay [14], in assay [15], in [16] and in assay [17] was inactive. The outcome in [18] was inactive.

Consider `CCC(C)(C)C1CCC(O)CC1` (stereo unspecified), for which the result in [1], in assay [2], in assay [3], in assay [4], in assay [5] and in assay [6] was inactive. The outcome in [19], in assay [7], in assay [8], in [9], in [10] and in assay [11] was inactive. Moreover, the outcome in [12], in assay [13], in assay [14], in [15], in [16] and in assay [17] was inactive. Besides, the outcome in assay [18] was inactive.

By AC50 is commonly meant the concentration giving half of the maximal activity seen.

These data come from PubChem BioAssay (EPA / NIEHS).
